# Experimental data reported in PubChem BioAssay (Tox21).
# Values joined by “and” are separate entries in the source; they are usually repeats but may differ in a detail not shown here. Identical values can stand only once. Inconclusive results are not listed. A call without a number means that no potency is given here. More than one record can exist for a structure, and the calls need not agree. Active and inactive are the calls of the source. Unless noted, calls come from the whole dose curve; as a rule, active = well fitted curve in the direction sought with a large enough effect in the repeat runs; inconclusive = weak or mixed curves; inactive = no such curve, though single readings can be large; an effect the other way counts as inactive or inconclusive.
# Columns and labels:
# [1] = qHTS assay to identify small molecule agonists of the RXR signaling pathway - cell viability counter screen (AID 1159529); note: nearly all actives have a fitted effect of over 50% in size; note: potency is the fitted concentration of half-maximal effect
# Method in brief: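 Counter screen: CellTiter-Glo luminescence. Cells: RXR-alpha-UAS-bla HEK 293T. Medium: 2% charcoal-stripped FBS. Treatment: 16 h, 37 C. Reagent incubation: 30 min, RT.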
# [2] = qHTS assay to identify small molecule antagonists of the retinoid acid receptor (RAR) signaling pathway - cell viability counter screen (AID 1159551); note: nearly all actives have a fitted effect of over 35% in size; note: potency is the fitted concentration of half-maximal effect
# Method in brief: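 Cytotoxicity counter screen: ATP content quantified by CellTiter-Glo luminescence in C3RL4 cells treated 6 hr at 37 C with compound and retinol (1 uM final). Cells plated at 1,000/well and cultured overnight before dosing.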
# [3] = qHTS assay to identify small molecule antagonists of the retinoic acid receptor (RAR) signaling pathway (AID 1159552; note: nearly all actives have a fitted effect of over 50% in size; note: potency is the fitted concentration of half-maximal effect)
# Method in brief: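 Antagonism of retinol-induced RARE reporter activity was measured in C3RL4 cells. Exposure to compounds and 1 uM final retinol lasted 6 hr at 37 C, with luminescence as endpoint.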
# [4] = qHTS assay to identify small molecule agonists of the retinoic acid receptor (RAR) signaling pathway (AID 1159553); note: potency is the fitted concentration of half-maximal effect
# Method in brief: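 Luminescence was measured 30 min after luciferase reagent addition at room temperature. Before that, C3RL4 reporter cells (1,000 per well, plated overnight) were treated with compound for 6 hr at 37 C and 5% CO2.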
# [5] = qHTS assay to identify small molecule antagonists of the estrogen related receptor (ERR) signaling pathway - cell viability counter screen (AID 1224818);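 note: series mostly up to about 46 µM; viability measured after 17.5 h of compound exposure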
# Method in brief: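 Cytotoxicity counter screen: fluorescence from CellTiter-Fluor, added after 17.5 h compound exposure at 37 C and read 30 min later. ERR cell line seeded at 2,000 cells/well, preincubated 6 h before dosing.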
# [6] = qHTS assay to identify small molecule antagonists of the estrogen related receptor (ERR) signaling pathway (AID 1224819; note: nearly all actives have a fitted effect of over 50% in size; note: potency is the fitted concentration of half-maximal effect)
# Method in brief: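 LOPAC library screened for antagonism as reduced One-Glo luminescence in ERR reporter cells (2,000/well). Compounds were added after 6 h pre-incubation and left 18 h at 37C; reading followed a 30 min room-temperature reagent step.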
# [7] = qHTS assay to identify small molecule agonists of the estrogen related receptor (ERR) signaling pathway (AID 1224820)
# Method in brief: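 An ERR cell line provided by NTP was seeded at 2,000 cells per well and allowed to settle for 6 h before compounds in DMSO were added. After 18 h at 37 C, luciferase activity was measured by One-Glo luminescence.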
# [8] = tested on: estrogen-related receptor alpha (ERRalpha) with PGC-1alpha coactivator, human; assay: qHTS assay to identify small molecule antagonists of the estrogen related receptor signaling pathway with the pleiotropic PPARgamma coactivator (PGC) (AID 1224821; calls by dose curve; note: nearly all actives have a fitted effect of over 50% in size; note: potency is the fitted concentration of half-maximal effect)
# Method in brief: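 A PGC/ERR cell line supplied by NTP is seeded, allowed 6 h at 37 C, and treated with test compounds in DMSO for 18 h. Signal is then measured as luciferase luminescence using One-Glo.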
# [9] = qHTS assay to identify small molecule agonists of the estrogen related receptor signaling pathway with the pleiotropic PPARgamma coactivator (PGC) (AID 1224823)
# Method in brief: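 Compounds dissolved in DMSO are added by pin tool to PGC/ERR cells that have settled for 6 h, and incubation continues 18 h at 37 C. Reporter output is measured as One-Glo luminescence.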
# [10] = qHTS assay to identify small molecule antagonists of the estrogen related receptor (ERR) signaling pathway from Tox21 library - cell viability counter screen (AID 1224834); note: nearly all actives have a fitted effect of over 30% in size; note: potency is the fitted concentration of half-maximal effect
# Method in brief: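 CellTiter-Fluor fluorescence, read after 30 min at 37 C, measures viability of ERR cells. Cells plated at 2,000/well and incubated 6 h before pin-tool compound addition, then exposed 17.5 hours at 37 C.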
# [11] = molecular target: Luciferin 4-monooxygenase (Photinus pyralis) (UniProt P08659); assay: qHTS assay to identify small molecule inhibitors of firefly luciferase (AID 1224835); note: nearly all actives have a fitted effect of over 25% in size; note: potency is the fitted concentration of half-maximal effect
# Chain of Luciferin 4-monooxygenase (Photinus pyralis) (P08659 whole entry, looked up): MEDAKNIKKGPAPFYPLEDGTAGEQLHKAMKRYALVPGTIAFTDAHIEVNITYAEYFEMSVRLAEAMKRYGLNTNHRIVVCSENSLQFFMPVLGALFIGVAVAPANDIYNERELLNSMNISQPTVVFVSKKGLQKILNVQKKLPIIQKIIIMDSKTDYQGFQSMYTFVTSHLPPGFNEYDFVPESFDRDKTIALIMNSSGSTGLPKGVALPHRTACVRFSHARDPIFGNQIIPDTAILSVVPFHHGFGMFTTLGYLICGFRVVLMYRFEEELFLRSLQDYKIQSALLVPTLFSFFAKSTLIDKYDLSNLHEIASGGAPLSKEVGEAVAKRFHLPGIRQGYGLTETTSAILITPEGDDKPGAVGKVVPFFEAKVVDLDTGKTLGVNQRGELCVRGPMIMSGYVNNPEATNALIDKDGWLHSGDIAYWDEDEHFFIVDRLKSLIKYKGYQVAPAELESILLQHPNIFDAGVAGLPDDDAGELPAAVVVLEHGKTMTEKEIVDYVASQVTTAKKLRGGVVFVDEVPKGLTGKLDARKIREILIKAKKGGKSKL
# Method in brief: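 Quantitative HTS format; KM concentrations of both substrates. Purified P. pyralis FLuc activity quantified from luminescence images.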
# [12] = qHTS assay to identify small molecule antagonists of the estrogen related receptor signaling pathway with the pleiotropic PPARgamma coactivator (PGC) from Tox21 10K library - cell viability counter screen (AID 1224840; active = well fitted cell-killing curve with a large enough effect in the repeat runs, not every such curve was filed as active; note: nearly all actives have a fitted effect of over 40% in size; note: potency is the fitted concentration of half-maximal effect)
# Method in brief: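 Counter-screen for cytotoxicity: after 17.5 h compound exposure at 37 C, CellTiter-Fluor reagent added to PGC/ERR cells for 30 min and fluorescence read. Cells were seeded at 2,000 per well 6 h before dosing.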
# [13] = qHTS assay to identify small molecule antagonists of the estrogen related receptor signaling pathway with the pleiotropic PPARgamma coactivator (PGC) from Tox21 10K library (AID 1224841; call rule not given here; note: potency is the fitted concentration of half-maximal effect)
# Method in brief: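 Luminescence (One-Glo, 30 min at room temperature) after 18 h compound treatment at 37 C of PGC/ERR reporter cells plated at 2,000 cells/well and settled 6 h beforehand.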
# [14] = qHTS assay to identify small molecule agonists of the estrogen related receptor signaling pathway with the pleiotropic PPARgamma coactivator (PGC) from Tox21 10K library (AID 1224842); note: nearly all actives have a fitted effect of over 15% in size
# Method in brief: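 PGC/ERR reporter cells (NTP line) were seeded 2,000 per well, rested 6 h at 37 C/5% CO2, then pin-dosed with compounds in DMSO for 18 h at 37 C; luciferase read by One-Glo luminescence after 30 min at room temperature.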
# [15] = molecular target: Thyrotropin receptor (Homo sapiens) (UniProt P16473); assay: qHTS assay to identify small molecule agonists of the thyroid stimulating hormone receptor (TSHR) signaling pathway (AID 1224843; calls by dose curve; note: nearly all actives have a fitted effect of over 45% in size)
# Chain of Thyrotropin receptor (Homo sapiens) (P16473 whole entry, looked up): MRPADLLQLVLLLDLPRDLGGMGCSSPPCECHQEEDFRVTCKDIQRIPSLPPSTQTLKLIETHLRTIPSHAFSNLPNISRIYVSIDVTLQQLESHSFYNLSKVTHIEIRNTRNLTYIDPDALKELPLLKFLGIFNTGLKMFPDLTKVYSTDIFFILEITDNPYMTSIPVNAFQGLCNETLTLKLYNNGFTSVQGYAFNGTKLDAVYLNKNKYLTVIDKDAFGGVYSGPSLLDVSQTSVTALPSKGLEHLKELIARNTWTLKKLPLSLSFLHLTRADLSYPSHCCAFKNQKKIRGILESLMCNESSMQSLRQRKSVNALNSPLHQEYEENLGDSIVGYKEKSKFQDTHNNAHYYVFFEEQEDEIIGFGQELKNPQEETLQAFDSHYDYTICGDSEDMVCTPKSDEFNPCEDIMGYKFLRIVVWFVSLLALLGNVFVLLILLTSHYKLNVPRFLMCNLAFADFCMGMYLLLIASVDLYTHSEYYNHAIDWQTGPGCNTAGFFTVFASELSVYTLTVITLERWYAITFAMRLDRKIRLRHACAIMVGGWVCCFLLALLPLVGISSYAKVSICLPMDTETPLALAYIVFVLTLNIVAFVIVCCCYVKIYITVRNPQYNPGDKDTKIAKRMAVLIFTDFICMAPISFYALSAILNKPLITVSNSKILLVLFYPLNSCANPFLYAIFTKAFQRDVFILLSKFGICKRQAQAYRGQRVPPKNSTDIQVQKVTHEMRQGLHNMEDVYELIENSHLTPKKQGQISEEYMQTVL
# Method in brief: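 Compounds are titrated over 15 concentrations, in triplicate, onto TSHR-HEK293 cells seeded at 800/well. Plates sit 30 min at room temperature before cAMP-d2 and anti-cAMP cryptate are added; signal is read after a further hour.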
# [16] = qHTS assay to identify small molecule agonists of the constitutive androstane receptor (CAR) signaling pathway - cell viability counter screen (AID 1224836); note: nearly all actives have a fitted effect of over 45% in size; note: potency is the fitted concentration of half-maximal effect
# Method in brief: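 Double-stable HepG2 hepatoma cells (hCAR plus CYP2B6-2.2kb) are treated for 23 h at 37 C with test compounds in 15-point concentration series. PK11195 at 0.75 uM final is co-added. Cell viability is quantified by CellTiter-Fluor.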
# [17] = qHTS assay to identify small molecule antagonists of the constitutive androstane receptor (CAR) signaling pathway - cell viability counter screen (AID 1224837); note: nearly all actives have a fitted effect of over 45% in size; note: potency is the fitted concentration of half-maximal effect
# Method in brief: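 Cytotoxicity counter-screen: CellTiter-Fluor fluorescence after 23 h compound exposure (15-point qHTS) in double-stable HepG2-CYP2B6-hCAR cells, with 50 nM CITCO added.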
# [18] = molecular target: Nuclear receptor subfamily 1 group I member 3 (Homo sapiens) (UniProt Q14994); assay: qHTS assay to identify small molecule agonists of the constitutive androstane receptor (CAR) signaling pathway (AID 1224839); note: nearly all actives have a fitted effect of over 15% in size; note: potency is the fitted concentration of half-maximal effect
# Chain of Nuclear receptor subfamily 1 group I member 3 (Homo sapiens) (Q14994 whole entry, looked up): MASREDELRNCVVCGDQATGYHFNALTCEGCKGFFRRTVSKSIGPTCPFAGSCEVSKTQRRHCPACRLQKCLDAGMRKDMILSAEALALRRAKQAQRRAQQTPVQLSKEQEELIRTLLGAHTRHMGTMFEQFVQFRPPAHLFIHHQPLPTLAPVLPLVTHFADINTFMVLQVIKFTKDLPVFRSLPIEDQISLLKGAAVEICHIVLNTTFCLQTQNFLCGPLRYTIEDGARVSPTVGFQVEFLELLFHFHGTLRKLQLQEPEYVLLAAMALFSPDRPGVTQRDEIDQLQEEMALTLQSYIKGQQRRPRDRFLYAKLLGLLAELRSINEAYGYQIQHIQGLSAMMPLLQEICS
# Method in brief: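 Readout: firefly luciferase luminescence via ONE-Glo. System: HepG2 double-stable for hCAR and CYP2B6-2.2kb. Conditions: 15-point compound titration, PK11195 at 0.75 uM final, 24 h incubation.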
# [19] = qHTS assay to identify small molecule antagonists of the estrogen related receptor signaling pathway with the pleiotropic PPARgamma coactivator (PGC) cell viability counter screen (AID 1224822; note: series mostly up to about 46 µM)
# Method in brief: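 Viability counter-screen read by fluorescence intensity after 30 min with CellTiter-Fluor at 37 C; PGC/ERR reporter cells were exposed to compounds for 17.5 h at 37 C following a 6 h preincubation.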
# [20] = molecular target: Nuclear receptor subfamily 1 group I member 3 (Homo sapiens) (UniProt Q14994); assay: qHTS assay to identify small molecule antagonists of the constitutive androstane receptor (CAR) signaling pathway (AID 1224838);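 note: HepG2 cells stably expressing hCAR with CYP2B6 luciferase reporter stimulated by CITCO; nearly all actives have a fitted effect of over 40% in size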
# Method in brief: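 Antagonism measured as luciferase signal (ONE-Glo, 30 min, room temperature) in CAR-stimulated cells: HepG2-CYP2B6-hCAR double-stable line exposed 24 hr at 37 C to compound in a 15-point series plus 50 nM CITCO.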
Structure (SMILES),Potency [1],Potency [2],Potency [3],Potency [4],Potency [5],Potency [6],outcome [7],Potency [8],outcome [9],Potency [10],Potency [11],Potency [12],Potency [13],Potency [14],Potency [15],Potency [16],Potency [17],Potency [18],Potency [19],Potency [20]
Clc1ccccc1C(c1ccccc1)(c1ccccc1)n1ccnc1,21.9 µM (active),68.6 µM (active) and inactive,19.3 µM (active),inactive,inactive,12.8 µM (active),inactive,20.3 µM (active),inactive,27.3 µM (active) and 11.9 µM (active),inactive,17.2 µM (active),5.45 µM (active) and 9.44 µM (active),inactive,inactive,,,,,
NNc1nc(-c2ccc([N+](=O)[O-])cc2)cs1,inactive,43.3 µM (active),inactive,54.5 µM (active),,,,,,6.86 µM (active),31.7 µM (active),,48.6 µM (active),inactive,,54.5 µM (active),54.5 µM (active),inactive,,
CCCCN1CCCC[C@H]1C(=O)Nc1c(C)cccc1C,inactive,inactive,inactive,inactive,,,,,,inactive,inactive,inactive,,,inactive,inactive,inactive,,,
O=C(c1ccc(F)cc1)C1CCN(CCn2c(=O)[nH]c3ccccc3c2=O)CC1,inactive,inactive,inactive,inactive,inactive,inactive,inactive,inactive,inactive,,inactive,,inactive,inactive,inactive,inactive,inactive,inactive,inactive,
CC(C)OC(=O)c1cc2c(OCC(O)CNC(C)(C)C)cccc2[nH]1 (centres undefined),inactive,inactive,inactive,inactive,,,,,,inactive,inactive,,,,,inactive,inactive,,,
O=C(O)c1ccc(Cl)c(Cl)c1,inactive,inactive,inactive,inactive,,,,,,inactive,inactive,,inactive,inactive,inactive,inactive,inactive,inactive,,inactive
CC(=O)SC[C@@H](Cc1ccccc1)C(=O)NCC(=O)OCc1ccccc1,inactive,inactive,inactive,inactive,,,,,,inactive,inactive,inactive,,,,inactive,inactive,,,
Clc1ccc(C(Cn2ccnc2)OCc2ccc(Sc3ccccc3)cc2)c(Cl)c1 (centres undefined),inactive,inactive,inactive,inactive,,,,,,inactive,inactive,,,,inactive,inactive,inactive,inactive,,inactive
CCCCN(CCCC)C(=O)N(CCCC)CCCC,inactive,inactive,inactive,inactive,,,,,,inactive,inactive,,,,,inactive,inactive,30.6 µM (active),,inactive
Nc1c(Cl)cc(Cl)cc1Cl,inactive,inactive,inactive,inactive,,,,,,inactive,inactive,inactive,,,inactive,inactive,inactive,inactive,,inactive
COC(=O)C1=C(C)NC(C)=C(C(=O)OCC(C)C)C1c1ccccc1[N+](=O)[O-] (centres undefined),49 µM (active) and inactive,inactive,48.6 µM (active),inactive,,,,,,21.7 µM (active) and 29.8 µM (active),inactive,27.3 µM (active) and inactive,13.7 µM (active) and 21.1 µM (active),inactive,inactive,inactive,inactive,,,inactive
O=C1Cc2cc(CCN3CCN(c4nsc5ccccc45)CC3)c(Cl)cc2N1,23.9 µM (active),inactive,inactive,inactive,,20.3 µM (active),inactive,,inactive,29.8 µM (active),inactive,,,inactive,inactive,inactive,inactive,inactive,,inactive
CCOC(=O)/C=C(C)/C=C/C=C(C)/C=C/c1c(C)cc(OC)c(C)c1C,inactive,inactive,inactive,0.531 µM (active),,,,,,inactive,inactive,inactive,,,inactive,inactive,inactive,inactive,,
N#CC1(c2ccc(F)cc2)CCC(=O)CC1,inactive,inactive,inactive,inactive,,,,,,inactive,inactive,inactive,inactive,inactive,inactive,inactive,inactive,inactive,,inactive
O=c1[nH]cnc2nc[nH]c12,inactive,inactive,inactive,inactive,,,,,,inactive,inactive,inactive,inactive,inactive,inactive,inactive,inactive,inactive,,
CC1=NC(C)OC1C (centres undefined),inactive,inactive,inactive,inactive,,,,,,inactive,inactive,inactive,,,inactive,inactive,inactive,inactive,,inactive
